# From PubChem BioAssay
# Values without a mark were called inactive. For some assays here: Measured potencies and affinities stand elsewhere. Active and inactive are the calls of the source. Unless noted, the rule behind the calls is not given here.
# What was measured:
# [1] = antimalarial activity against Dd2 strain (AID 2302;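 active = growth inhibition above 50% at the single 2 µM test dose, taken to imply half-maximal potency below 2 µM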;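 note: 0% = DMSO untreated growth and 100% = chloroquine plus artemisinin killed control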); details: P. falciparum Dd2 in RBCs, LDH growth readout, 72 h; at 2 µM; stronger effect = higher value
# [2] = HepG2 cytotoxicity, primary screen, cytotoxicity control for P. falciparum antimalarial project, cell-based, ATP luminescence (AID 2303;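 active = inhibition above 50%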;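 note: 0% = DMSO wells and 100% = digitonin-killed cells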); details: HepG2 viability, 24-48 h, at 10 µM, stronger effect = higher value
# [3] = target: L-lactate dehydrogenase (Plasmodium falciparum (isolate CDC / Honduras)) (UniProt Q27743); test: PfLDH activity inhibition – cell lysate, 3D7 strain, counter-screen for P. falciparum growth inhibition project (AID 2304);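 note: 0% = vehicle and 100% = reference inhibitor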; details: P. falciparum 3D7 crude extract, LDH APAD/NBT absorbance; at 2 µM; stronger effect = higher value
# [4] = inhibition of 3D7 malaria parasite growth – strain 3D7 (AID 2306);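 note: 0% = DMSO wells and 100% = chloroquine plus artemisinin control wells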; details: P. falciparum 3D7 erythrocytic growth, LDH absorbance, 72 h; at 2 µM; stronger effect = higher value
# [5] = target: Calcium-dependent protein kinase 1 (Plasmodium falciparum (isolate 3D7)) (UniProt P62344); test: PfCDPK1 kinase inhibitors, biochemical, TCAMS library (AID 1159585; cut-off not given, nearly all actives have IC50 up to about 0.98 µM;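 note: inhibitors leave more ATP so luminescence rises with inhibition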); details: recombinant PfCDPK1, Kinase-Glo ATP depletion luminescence
# [6] = target: Plasmodium falciparum protein kinase 6 (PK6, PF3D7_1337100) (UniProt Q8IDW1); test: PfPK6 kinase inhibitors, biochemical, TCAMS library (AID 1159586); details: recombinant PfPK6, Kinase-Glo ATP depletion luminescence
# [7] = target: Protein kinase 7 (PK7), Plasmodium falciparum 3D7 (PF3D7_0213400) (UniProt Q7YTF7); test: inhibition of Plasmodium PK7 catalytic activity – biochemical, TCAMS antimalarial set, Kinase-Glo luminescence (AID 1159587); details: recombinant PfPK7, Kinase-Glo ATP depletion luminescence
# [8] = target: Calcium-dependent protein kinase 4 (Plasmodium falciparum (isolate 3D7)) (UniProt Q8IBS5); test: PfCDPK4 kinase inhibitors, biochemical, TCAMS library (AID 1159588; cut-off not given, nearly all actives have IC50 up to about 0.91 µM); details: recombinant PfCDPK4, Kinase-Glo ATP depletion luminescence
# Sequence of Calcium-dependent protein kinase 4 (Plasmodium falciparum (isolate 3D7)) (Q8IBS5 whole entry, looked up): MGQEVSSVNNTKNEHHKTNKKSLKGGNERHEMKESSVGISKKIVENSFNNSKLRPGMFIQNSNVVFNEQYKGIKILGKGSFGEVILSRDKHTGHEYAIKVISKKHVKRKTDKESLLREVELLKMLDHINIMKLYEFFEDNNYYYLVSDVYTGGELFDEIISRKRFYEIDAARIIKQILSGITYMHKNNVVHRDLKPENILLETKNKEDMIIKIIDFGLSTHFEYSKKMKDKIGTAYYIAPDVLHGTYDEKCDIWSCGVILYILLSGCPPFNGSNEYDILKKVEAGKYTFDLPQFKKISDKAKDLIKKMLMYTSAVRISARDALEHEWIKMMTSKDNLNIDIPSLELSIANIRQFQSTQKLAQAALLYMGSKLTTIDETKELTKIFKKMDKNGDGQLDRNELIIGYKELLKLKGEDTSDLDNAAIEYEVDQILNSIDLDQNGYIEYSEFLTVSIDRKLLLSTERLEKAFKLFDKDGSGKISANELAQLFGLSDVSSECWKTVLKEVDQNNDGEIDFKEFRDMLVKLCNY
# Sequence of Protein kinase 7 (PK7), Plasmodium falciparum 3D7 (PF3D7_0213400) (Q7YTF7 1-343): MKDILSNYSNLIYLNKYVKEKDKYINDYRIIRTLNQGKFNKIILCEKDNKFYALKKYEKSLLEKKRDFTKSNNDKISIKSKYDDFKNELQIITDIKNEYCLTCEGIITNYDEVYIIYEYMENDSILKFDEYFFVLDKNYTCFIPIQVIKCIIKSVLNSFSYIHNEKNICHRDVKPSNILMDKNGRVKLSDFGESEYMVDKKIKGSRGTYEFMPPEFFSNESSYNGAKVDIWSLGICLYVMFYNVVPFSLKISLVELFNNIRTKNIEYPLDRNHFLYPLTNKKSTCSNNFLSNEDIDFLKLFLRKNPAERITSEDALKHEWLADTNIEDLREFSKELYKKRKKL
# Sequence of Calcium-dependent protein kinase 1 (Plasmodium falciparum (isolate 3D7)) (P62344 whole entry, looked up): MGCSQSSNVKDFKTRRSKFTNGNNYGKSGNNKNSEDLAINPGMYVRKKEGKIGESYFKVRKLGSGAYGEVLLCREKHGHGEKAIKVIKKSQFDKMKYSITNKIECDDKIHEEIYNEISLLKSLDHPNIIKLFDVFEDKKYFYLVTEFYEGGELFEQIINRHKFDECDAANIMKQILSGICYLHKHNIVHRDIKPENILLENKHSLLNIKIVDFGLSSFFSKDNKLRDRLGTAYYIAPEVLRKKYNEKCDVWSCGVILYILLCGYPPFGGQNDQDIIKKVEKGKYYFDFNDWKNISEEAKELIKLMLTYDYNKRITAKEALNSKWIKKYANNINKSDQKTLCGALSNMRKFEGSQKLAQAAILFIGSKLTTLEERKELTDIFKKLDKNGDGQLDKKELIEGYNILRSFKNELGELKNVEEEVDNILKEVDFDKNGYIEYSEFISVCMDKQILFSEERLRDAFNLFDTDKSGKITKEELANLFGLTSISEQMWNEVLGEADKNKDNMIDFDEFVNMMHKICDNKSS
# Sequence of L-lactate dehydrogenase (Plasmodium falciparum (isolate CDC / Honduras)) (Q27743 whole entry, looked up): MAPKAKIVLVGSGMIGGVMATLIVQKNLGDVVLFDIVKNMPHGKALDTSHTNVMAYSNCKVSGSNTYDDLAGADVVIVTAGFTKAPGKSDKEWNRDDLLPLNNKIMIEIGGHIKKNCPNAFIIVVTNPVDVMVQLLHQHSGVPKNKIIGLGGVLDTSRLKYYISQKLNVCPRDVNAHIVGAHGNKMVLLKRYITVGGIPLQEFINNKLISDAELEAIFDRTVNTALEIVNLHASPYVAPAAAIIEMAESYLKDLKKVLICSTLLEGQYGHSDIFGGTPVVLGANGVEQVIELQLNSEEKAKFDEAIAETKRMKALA
# Sequence of Plasmodium falciparum protein kinase 6 (PK6, PF3D7_1337100) (Q8IDW1 1-305): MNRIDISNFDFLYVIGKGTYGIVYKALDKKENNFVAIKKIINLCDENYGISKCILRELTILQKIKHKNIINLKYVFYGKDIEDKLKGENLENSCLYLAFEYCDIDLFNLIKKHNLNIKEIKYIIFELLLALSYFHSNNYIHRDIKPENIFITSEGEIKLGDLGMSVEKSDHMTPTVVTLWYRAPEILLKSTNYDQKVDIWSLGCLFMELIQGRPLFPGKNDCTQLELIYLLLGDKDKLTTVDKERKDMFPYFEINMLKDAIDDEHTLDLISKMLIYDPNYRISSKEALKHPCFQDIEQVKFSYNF
Structure (SMILES),growth inhibition [1],inhibition [2],inhibition [3] [%],growth inhibition [4],outcome [5],outcome [6],outcome [7],outcome [8]
CC(C)CC(=O)N1CCNC[C@@H]1C(=O)NCCSCc1c(F)cccc1Cl,3%,1%,0,86% (active),inactive,inactive,inactive,inactive
COc1ccccc1CCNc1nc(C)cc(N[C@@H](Cc2ccccc2)C(=O)Nc2ccccc2)n1,86% (active),30%,0,101% (active),inactive,inactive,inactive,inactive
Cc1cccc(CCNC(=O)c2cc(Br)cc(N3CCN(c4ccncc4)CC3)c2)c1,53% (active),48%,0,96% (active),inactive,inactive,inactive,inactive
O=C(Nc1ccccc1)Nc1cccc(-c2cc(CNCCc3ccccc3)sc2-c2ccncc2)c1,84% (active),14%,7,100% (active),inactive,inactive,inactive,inactive
COc1cccc(C2CCN(CCCCNC(=O)c3ccc(NC(=O)c4ccc(Cl)cc4)cc3)CC2)c1,40%,18%,-5,99% (active),inactive,inactive,inactive,inactive
Cc1cccc2[nH]c(-c3ccc(-c4cccc(CN5CCN(CCN6CCOCC6)CC5)c4)s3)nc12,83% (active),33%,-2,101% (active),inactive,inactive,inactive,inactive
Clc1cc(Nc2ncnc3cc(C#C[C@H]4CCCN4)sc23)cc2[nH]c(Cc3ccccc3)nc12,57% (active),29%,1,91% (active),inactive,inactive,inactive,inactive
O=C(/C=C/c1ccc(Cl)cc1)NCCCCCN1CCCN(C(=O)Nc2cccc(Cl)c2)CC1,10%,19%,-3,85% (active),inactive,inactive,inactive,inactive
N#Cc1cccc(Nc2nccc(NCC(O)c3cccc(C(F)(F)F)c3)n2)c1 (stereo unspecified),84% (active),4%,-3,99% (active),inactive,inactive,inactive,inactive
Cc1oc(-c2ccc(Cl)cc2)cc1C(=O)NCCC1CCN(CCCCCNC(=O)/C=C/c2ccc(Cl)c(Cl)c2)CC1,88% (active),100% (active),-4,100% (active),inactive,inactive,inactive,inactive
Cc1[nH]c(C)c(-c2ccc(OCc3ccc(F)cc3)nc2)c(=O)c1Br,97% (active),41%,-4,97% (active),inactive,inactive,inactive,inactive
O=C(C1CCN(C(c2ccccc2)c2ccc(Cl)c(Cl)c2)CC1)N1CC=CC1 (stereo unspecified),84% (active),1%,7,89% (active),inactive,inactive,inactive,inactive
CCC(CC)n1cc2c(ccc3nc(N)nc(N)c32)n1,-2%,61% (active),4,91% (active),inactive,inactive,inactive,inactive
O=C(/C=C/c1ccc(Cl)c(Cl)c1)NCCCCCCN1CCN(C(=O)Nc2ccc(OC(F)F)cc2)CC1,15%,44%,-4,91% (active),inactive,inactive,inactive,inactive
Cc1cccc2[nH]c(-c3ccc(-c4ccc(NC(=O)CN5CCN(C)CC5)cc4)s3)nc12,86% (active),56% (active),-9,95% (active),inactive,inactive,inactive,inactive
Cc1c(Cl)cccc1S(=O)(=O)N1CCCCC(c2ccc(C(F)(F)F)cc2)=N1,91% (active),15%,5,86% (active),inactive,inactive,inactive,inactive
Cc1cccc2[nH]c(-c3ccc(-c4cccc(CN5CCC(C(N)=O)CC5)c4)cc3)nc12,16%,9%,6,87% (active),inactive,inactive,inactive,inactive
CCN1CCN(c2ccc(Nc3c4ccccc4nc4ccccc34)cc2)CC1,100% (active),24%,-2,99% (active),inactive,inactive,inactive,inactive
CC(C)C[C@H](NC(=O)[C@H](Cc1ccccc1)N(C[C@H](Cc1ccccc1)NC(=O)OC(C)(C)C)C(=O)C(F)(F)F)C(=O)NC1CCN(Cc2ccccc2)CC1,82% (active),13%,-5,92% (active),inactive,inactive,inactive,inactive

Structure (SMILES),growth inhibition [1],inhibition [2],inhibition [3] [%],growth inhibition [4],outcome [5],outcome [6],outcome [7],outcome [8]
Cc1nc2ccc3ccc(CNc4ccc(C(=O)N[C@@H](CCC(=O)O)C(=O)O)c(F)c4)cc3c2c(=O)[nH]1,96% (active),41%,-1,96% (active),inactive,inactive,inactive,inactive
NC1(C(=O)O)Cc2ccc(Cl)cc2C1 (stereo unspecified),1%,0%,-3,93% (active),inactive,inactive,inactive,inactive
Cc1ccc2nc(C)cc(NN=Cc3cccc([N+](=O)[O-])c3)c2c1,99% (active),0%,1,102% (active),inactive,inactive,inactive,inactive
COc1ccc2c(NN=Cc3ccccc3F)ccnc2c1,99% (active),15%,0,98% (active),inactive,inactive,inactive,inactive
O=c1cc(NCCCNCc2[nH]c3cc(Cl)ccc3c2Cl)[nH]c2ccccc12,1%,5%,-2,91% (active),inactive,inactive,inactive,inactive
Cc1ccc(O)c(-c2cc(C(=O)Nc3ccc(S(=O)(=O)N4CCCCC4)cc3)[nH]n2)c1,98% (active),31%,-4,94% (active),inactive,inactive,inactive,inactive
Cc1cccc(C)c1NC1=NC(=S)N(c2cccc(Cl)c2)C12CCC(C(C)(C)C)CC2 (stereo unspecified),53% (active),4%,-14,87% (active),inactive,inactive,inactive,inactive
Cc1nc(N)nc(N)c1-c1ccc(Cl)cc1,0%,15%,-4,96% (active),inactive,inactive,inactive,inactive
c1cc(CNC2CCN(CC3CCCCC3)CC2)cc(-n2ccnc2)c1,97% (active),3%,1,102% (active),inactive,inactive,inactive,inactive
Fc1cccc(C=NNc2ccnc3ccccc23)c1,72% (active),3%,7,103% (active),inactive,inactive,inactive,inactive
O=[N+]([O-])c1ccc(C=NNc2nc(Nc3ccccc3)nc(Nc3ccccc3)n2)o1,61% (active),5%,-4,94% (active),inactive,inactive,inactive,inactive
OC1(c2ccc(Br)cc2)CCN(C2CCN(Cc3ccccc3)CC2)CC1,18%,8%,8,100% (active),inactive,inactive,inactive,inactive
COc1ccc(N(C)Cc2cnc3nc(N)nc(N)c3n2)cc1,-1%,15%,1,98% (active),inactive,inactive,inactive,inactive
Cc1cccc2[nH]c(-c3ccc(-c4ccc(CN5CCCC(O)C5)cc4)s3)nc12 (stereo unspecified),29%,38%,-1,101% (active),inactive,inactive,inactive,inactive
COc1ccc2nccc([C@@H](O)CN3CCC(NC(=O)C(=O)c4c[nH]c5c(C)cccc45)CC3)c2c1,94% (active),17%,-3,102% (active),inactive,inactive,inactive,inactive
Cc1ccc(-c2cc(C(=O)Nc3ccc(S(=O)(=O)N4CCOCC4)cc3)[nH]n2)c(O)c1C,45%,18%,-5,91% (active),inactive,inactive,inactive,inactive
CN1CCCC(CN2CCN(Cc3ccc(-c4cccc(-c5nc6ccccc6[nH]5)c4)cc3)CC2)C1 (stereo unspecified),100% (active),57% (active),-3,101% (active),inactive,inactive,inactive,inactive
COc1ccc(Br)cc1/C=C/C(=O)Nc1ccc(C2CCN(C)CC2)cc1,61% (active),11%,-3,101% (active),inactive,inactive,inactive,inactive
